Screening data from PubChem BioAssay.
In the library only some 18% were active in any assay of this set; here they are far more common.
DT40 TDP1 CPT: growth inhibition of DT40 Tdp1-/-;hTDP1 cells with camptothecin (screen for TDP1 inhibitors) | chicken DT40 Tdp1-/-;hTDP1 cells + 20 nM CPT, ATP luminescence, 48 h | Potency, µM (highest dose often 46.2 µM), inactives show at the top dose activity change, negative = growth inhibition, actives largely listed as inhibitors | actives 12% (n = 420,000); also: potency is read from the fitted curve at half-maximal effect; nearly all actives have a fitted effect of over 55% in size
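Chicken DT40 Tdp1-/- cells complemented with human TDP1, 400 cells/well, exposed to compounds plus 20 nM camptothecin for at least 48 h at 37 C; viability read as ATP content by CellTiter-Glo luminescence.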
CtBP-E1A blk: inhibitors of CtBP/E1A interaction. AlphaScreen GST-E1A/His-CtBP binding, 1536-well; stronger effect = lower value. activity change, % (no concentration beside the values). actives 0.49% (n = 340,000); in the data active = activity change below about -65%; inconclusive = mostly about -30% to -63%
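Homogeneous bead-based format: GST-tagged E1A captured on glutathione donor beads, His-tagged CtBP on nickel acceptor beads; compounds precede bead addition by 2 h at 37 °C.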
Six1-Eya2 blk: inhibitors of human Six1/Eya2 interaction; activity change, % (test concentration not listed); AlphaScreen GST-Six1/His-Eya2 binding, biochemical; stronger effect = lower value; Q15475+O00167; actives 0.56% (n = 360,000); in the data active = activity change below about -65%; inconclusive = mostly about -30% to -63%
Target sequence (O00167 whole entry, looked up): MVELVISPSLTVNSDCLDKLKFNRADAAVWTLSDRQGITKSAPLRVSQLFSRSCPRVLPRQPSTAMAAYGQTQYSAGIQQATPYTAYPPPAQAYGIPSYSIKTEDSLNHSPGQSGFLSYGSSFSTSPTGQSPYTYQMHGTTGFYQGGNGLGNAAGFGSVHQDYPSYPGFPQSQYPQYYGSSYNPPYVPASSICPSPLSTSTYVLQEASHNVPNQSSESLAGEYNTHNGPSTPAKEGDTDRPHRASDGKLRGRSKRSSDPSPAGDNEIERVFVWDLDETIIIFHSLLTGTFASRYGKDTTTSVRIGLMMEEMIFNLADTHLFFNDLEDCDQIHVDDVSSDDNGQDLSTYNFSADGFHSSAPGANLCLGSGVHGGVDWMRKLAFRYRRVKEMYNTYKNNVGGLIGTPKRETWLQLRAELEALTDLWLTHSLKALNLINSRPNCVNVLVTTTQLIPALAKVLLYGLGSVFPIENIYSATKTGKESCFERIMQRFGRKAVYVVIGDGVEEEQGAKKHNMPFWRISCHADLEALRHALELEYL
Target sequence (Q15475 whole entry, looked up): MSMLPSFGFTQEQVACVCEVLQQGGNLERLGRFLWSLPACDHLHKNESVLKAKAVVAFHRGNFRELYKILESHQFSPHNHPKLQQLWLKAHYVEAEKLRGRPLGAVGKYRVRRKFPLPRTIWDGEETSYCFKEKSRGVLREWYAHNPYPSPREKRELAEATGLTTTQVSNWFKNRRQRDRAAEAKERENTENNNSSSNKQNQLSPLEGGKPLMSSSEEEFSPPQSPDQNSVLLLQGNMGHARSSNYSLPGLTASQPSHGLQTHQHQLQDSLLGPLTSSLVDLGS
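Homogeneous AlphaScreen proximity assay pairing GST-Six1 with His-tagged Eya2 (added as 5X mix: 250 nM and 500 nM) in 50 mM Tris pH 8.0, 300 mM NaCl, 1 mM TCEP. Glutathione donor and nickel acceptor beads; 1 h, 37 °C, dark.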
TDP1 inh: TDP1 (human) enzyme inhibition; AID 485290; Potency, µM (titrated, usually from 130 µM), inactives show at the top dose activity change, negative = inhibition, actives largely listed as inhibitors; actives 0.28% (n = 350,000); recombinant TDP1, AlphaScreen DNA substrate cleavage; also: potency is read from the fitted curve at half-maximal effect; nearly all actives have a fitted effect of over 40% in size
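AlphaScreen read-out: signal falls as enzyme removes the 3' tyrosine-FITC from a 5'-biotinylated DNA oligo (15 nM, 5 min, RT). Enzyme was E. coli-made recombinant Tdp1 at 1 nM, exposed to compound for 15 min beforehand; beads 10 ug/ml, 10 min.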
TDP1 cell noCPT: qHTS for Inhibitors of human tyrosyl-DNA phosphodiesterase 1 (TDP1): qHTS in cells in absence of CPT | DT40 Tdp1-/- hTDP1 cells, no CPT, ATP luminescence, 48 h | Potency, µM (titrated, usually from 46.2 µM), without a hit: top-dose activity change, negative = growth inhibition, actives largely listed as inhibitors | actives 15% (n = 420,000) | AID 686978, 2013; also: potency is read from the fitted curve at half-maximal effect; nearly all actives have a fitted effect of over 55% in size
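Growth of hTDP1-complemented DT40 Tdp1-knockout cells is measured by ATP luminescence after at least 48 hr compound exposure at 37 °C, with DMSO substituting for the 20 nM CPT used in the parallel screen.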
IL-1B inflam inh: inflammasome signaling inhibition, IL-1 beta readout | THP-1 LPS/ATP IL-1B secretion, AlphaLISA, 16 h; stronger effect = lower value | activity change, % at 57.5 µM | AID 743279 | actives 4.7% (n = 360,000); in the data active = activity change below about -50%; inconclusive = mostly about -30% to -49%
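THP-1 cells pretreated 1 hr with compounds (up to 57.5 uM final), then stimulated with LPS (250 ng/mL final) plus ATP (1.25 mM final); secreted IL-1B measured by AlphaLISA after 16 hr, decreased signal indicating inhibition.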
* = called active by the depositor; i = inactive; ? = inconclusive; / = no result given; [ ] = another dose, or the depositor's remark. Unless noted, calls follow the shape of the dose curve; as a rule, active = well fitted curve in the direction sought with a large enough effect; inconclusive = small, poorly fitted or top-dose-only effect, or another doubt; inactive = no such curve, though single readings can be large; an effect the other way counts as inactive or inconclusive. % is scaled to controls: 0 for no effect and ±100 for the full control effect.

SMILES	DT40 TDP1 CPT	CtBP-E1A blk	Six1-Eya2 blk	TDP1 inh	TDP1 cell noCPT	IL-1B inflam inh
CN(C)c1cc(-c2ccc(Br)cc2)oc(=O)c1Cl	-3.3%	-4.9	-19.7	-1.4%	?	-50.8*
NC(=O)CC(NC(=O)Cc1ccc(Br)cc1)c1ccc(NC2CCCC2)c([N+](=O)[O-])c1 (centres undefined)	?	-1.8	0.1	2.5%	?	-5.7
N#C/C(=C\c1c(Oc2ccc(F)cc2)nc2ccccn2c1=O)c1nc2ccccc2s1	?	/	/	-6.3%	11.6µM*	/
Cc1ccc(S(=O)(=O)N(CC(=O)NCCSc2ccccn2)c2ccc(C)c(C)c2)cc1	?	5.8	-2.2	-2.6%	?	-53.4*
CCOC(=O)c1cccc(NC(=O)c2cccnc2)c1	?	-0.4	0.7	4.0%	?	-0.3
COc1cc(/C=N/NC(=O)c2cccnc2)ccc1OS(=O)(=O)c1cc(C)ccc1C	?	-18.7	-4.0	5.5%	23.1µM*	-75.9*
C=CCNc1nc(C(=O)OCC(=O)Nc2ccc(S(N)(=O)=O)cc2)cs1	8.7%	-11.2	-11.0	-2.3%[0.505 µM]	-7.8%	18.4
Cc1ccc(N2C(=O)CC(c3ccsc3)C3=C2CC(C)(C)CC3=O)cc1 (centres undefined)	-10.2%	0.6	-3.4	2.0%	-5.1%	-5.6
COc1cccc(-c2sc3ccccc3c2-c2ccc(OCCN3CCCCC3)cc2)c1	?	-7.1	-23.7	8.0%	18.4µM*	?
CCOc1ccc(C2Sc3ccccc3NC3=C2C(=O)OC3)cc1 (centres undefined)	?	-7.8	-5.9	5.1%	?	0.0
CCCOc1ccc(C2=CC(=O)C[C@H](c3ccc(OC)cc3)C2)cc1	?	/	1.9	-2.7%	?	-10.3
O=[N+]([O-])c1ccc(NC(=S)NCc2ccncc2)cc1	-20.3%	0.0	1.6	0.0%	?	12.1
CS(=O)(=O)c1cc([N+](=O)[O-])c(Sc2nc3ccccc3[nH]2)c([N+](=O)[O-])c1	2.91µM*	2.2	-3.9	-5.9%	4.61µM*	9.8
CC(=O)Nc1cccc(-c2ccnc3c2CC(C)(C(=O)Nc2ccc(Cl)cc2)O3)c1 (centres undefined)	1.64µM*	-3.9	3.0	/	4.11µM*	-19.8
COc1ccccc1-c1cc(C(=O)NCc2cccs2)no1	-17.9%	7.2	21.6	-6.0%	-24.9%	28.6
CCN(Cc1ccccc1)S(=O)(=O)c1cc(Br)cc2c1N(C(=O)C1CC1)CC2	10.3µM*	/	/	5.9%	8.2µM*	/
COc1ccc(Cl)cc1NC(=O)CN(C)C(=O)C12CC3CC(CC(Cl)(C3)C1)C2	?	-1.3	21.1	0.5%	23.1µM*	-25.3
COc1cc(CNCc2c[nH]c3ccccc23)cc(OC)c1	5.8µM*	0.6	-0.7	1.2%	9.2µM*	-83.8*
Cc1cccc(C(=O)Nc2nnc(SCC(=O)NCc3ccco3)s2)c1	-9.9%	5.6	-2.6	/	-0.2%	-2.6
O=C(COC(=O)c1ccc(NS(=O)(=O)c2cccs2)cc1)NCC1CCCO1 (centres undefined)	-2.8%	-2.7	-3.2	4.9%	-12.8%	0.4
CC(C)c1ccccc1NC(=O)COC(=O)Cc1c[nH]c2ccccc12	0.082µM*	2.0	5.6	0.0%	-10.5%	0.0
CCc1nc2c(OCc3ccccc3C(=O)OC)cccn2c1N(C)C(=O)c1cccc(OC)c1	13µM*	-7.0	-11.2	/	23.1µM*	-3.4
CC(=O)c1c(C)[nH]c(C(=O)OCC(=O)c2ccc(Br)cc2)c1C	?	-2.4	-22.4	/	18.4µM*	22.9
O=C(COC(=O)c1ccc2ccccc2c1)NCCCc1ccccc1	-3.2%	/	-3.2	5.4%	-15.7%	-9.2
CCc1ccc(CN(Cc2cn[nH]c2-c2ccc(OC)cc2)C(=O)Nc2cc(Cl)ccc2OC)cc1	16.4µM*	/	/	0.0%	23.1µM*	/
SMILES	DT40 TDP1 CPT	CtBP-E1A blk	Six1-Eya2 blk	TDP1 inh	TDP1 cell noCPT	IL-1B inflam inh
Cn1cccc1/C=N/NC(N)=S	?	0.0	-1.3	4.9%	20.6µM*	25.2
O=C(COC(=O)c1cccc(S(=O)(=O)N2CCc3ccccc32)c1)NCc1ccco1	-5.4%	0.0	-24.6	1.2%	?	-13.8
O=C(NCCCN1CCOCC1)c1cc(-c2cccc(Br)c2)nc2ccccc12	?	-27.5	-18.1	3.6%	?	-64.4*
Cc1cccc(/C=N/NC(=O)c2cc3c(s2)-c2ccccc2CC3)c1	16.4µM*	9.2	2.3	5.6%	14.6µM*	0.0
CC(=O)Nc1nc2cc(C(N)=O)ccc2s1	7.7%	-2.2	-5.2	0.3%	-11.5%	?
NC(=O)CC(NC(=O)Cc1ccc(Br)cc1)c1ccc(NC2CCCCCC2)c([N+](=O)[O-])c1 (centres undefined)	18.4µM*	2.6	1.1	7.5%	?	?
C[C@H](CO)N1C[C@H](C)[C@@H](CN(C)Cc2ccc3c(c2)OCO3)Oc2c(NC(=O)Cc3ccccc3)cccc2C1=O	23.1µM*	-3.8	-8.5	6.0%	20.6µM*	-18.3
CCCCSc1nc(N)nc2c1ncn2C1OC(CO)C(O)C1O (centres undefined)	?	1.6	2.8	/	-27.6%	11.7
COCCCNC(=O)c1c(NC(=O)Cc2coc3cc(C)cc(C)c23)sc2c1CCCC2	?	/	/	4.9%	?	/
CC[C@]12c3[nH]c4ccc(OC)cc4c3CCN1C(=O)C(CC(=O)NCCc1ccccn1)C[C@@H]2C(=O)N1CCN(C(=O)C2CC2)CC1 (some centres undefined)	-14.7%	0.0	0.1	0.5%[56.1 µM]	-3.4%	3.0
Cc1noc(C)c1CSCC(=O)Nc1nc(-c2ccc(F)c(F)c2)cs1	23.1µM*	-12.0	0.7	-5.7%	8.2µM*	-80.5*
N[C@@H](CO)c1cn([C@@H](Cc2cc3ccccc3[nH]2)C(=O)N2CCNCC2)nn1	13.7%	-10.9	-25.5	4.7%	-2.4%	34.7
COc1ccc(NC(=O)c2ccc3ccccc3c2)cc1NS(=O)(=O)c1ccc(F)cc1	?	8.9	-2.7	5.5%	?	-9.3
C[C@@H]1CCCCO[C@@H](CN(C)C(=O)Cc2ccccc2)[C@@H](C)CN([C@H](C)CO)C(=O)c2cc(NC(=O)C3CCCCC3)ccc2O1	?	3.2	3.6	/	-6.2%	-21.3
CCCCCCCCCCCCCCCC(=O)NC(C)C(=O)O (centres undefined)	/	/	/	5.6%	/	/
CC(C)c1[nH]nc2c1C(c1ccc(OC(=O)c3ccco3)cc1)C(C#N)=C(N)O2 (centres undefined)	?	12.3	-6.8	2.1%	-21.3%	-27.1
CS(=O)(=O)c1ccc(Nc2nc(C(N)COCc3ccccc3)cs2)cc1 (centres undefined)	20.6µM*	0.0	2.1	/	20.6µM*	-3.0
